Bioassay records: PubChem, National Center for Advancing Translational Sciences (NCATS)
IL-1B inflam inh: inflammasome signaling inhibition, IL-1 beta readout; actives 4.7% (n = 360,000); AID 743279; THP-1 LPS/ATP IL-1B secretion, AlphaLISA, 16 h; active compounds read low; activity change, % at 57.5 µM; in the data active = activity change below about -50%; inconclusive = mostly about -30% to -49%
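THP-1 cells pretreated 1 hr with compounds (up to 57.5 uM final), then stimulated with LPS (250 ng/mL final) plus ATP (1.25 mM final); secreted IL-1B measured by AlphaLISA after 16 hr, decreased signal indicating inhibition.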
TDP1 cell noCPT: qHTS for Inhibitors of human tyrosyl-DNA phosphodiesterase 1 (TDP1): qHTS in cells in absence of CPT; DT40 Tdp1-/- hTDP1 cells, no CPT, ATP luminescence, 48 h; Potency, µM (titrated, usually from 46.2 µM), actives largely listed as inhibitors; actives 15% (n = 420,000); AID 686978, 2013; also: nearly all actives have a fitted effect of over 55% in size
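Luminescent ATP content (CellTiter-Glo) served as the growth readout. Knockout chicken DT40 cells expressing human TDP1 were exposed to compounds without camptothecin for a minimum 48 hr at 37 °C.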
TDP1 cell CPT: DT40-hTDP1 cell growth loss with CPT | chicken DT40 Tdp1-/-;hTDP1 cells + 20 nM CPT, ATP luminescence, 48 h | Potency, µM (top dose mostly 46.2 µM), hits mostly inhibitors | actives 12% (n = 420,000) | AID 686979; also: nearly all actives have a fitted effect of over 55% in size
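Chicken DT40 Tdp1-/- cells stably complemented with human TDP1 were seeded at 400 cells/well in medium containing 20 nM camptothecin, exposed to pin-transferred compounds, and grown at 37 °C for at least 48 hr. Viability was read as ATP luminescence.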
TGFb inhibitor: blocks TGF-b signaling; HepG2 CAGA-GFP TGF-b/SMAD3 reporter, GFP fluorescence, 18 h; TGF-beta stimulated, 500 pg/mL final; Potency, µM (series often up to 46.1 µM), usual class: inhibitors; actives 1.2% (n = 410,000); also: nearly all actives have a fitted effect of over 65% in size
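Using HEPG2 CAGA-GFP reporter cells at 1000 cells/well, we pinned test compounds, stimulated with recombinant TGF-beta (500 pg/mL final) and measured total well GFP after 18 h.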
S-ASM inh: human S-ASM enzyme inhibition | AID 504937 | Potency, µM (series often up to 57.5 µM), hits mostly inhibitors | placental ASM, HMU-PC fluorogenic substrate, 60 min | actives 0.006% (n = 340,000)
Target sequence (P17405 47-631 limits assumed): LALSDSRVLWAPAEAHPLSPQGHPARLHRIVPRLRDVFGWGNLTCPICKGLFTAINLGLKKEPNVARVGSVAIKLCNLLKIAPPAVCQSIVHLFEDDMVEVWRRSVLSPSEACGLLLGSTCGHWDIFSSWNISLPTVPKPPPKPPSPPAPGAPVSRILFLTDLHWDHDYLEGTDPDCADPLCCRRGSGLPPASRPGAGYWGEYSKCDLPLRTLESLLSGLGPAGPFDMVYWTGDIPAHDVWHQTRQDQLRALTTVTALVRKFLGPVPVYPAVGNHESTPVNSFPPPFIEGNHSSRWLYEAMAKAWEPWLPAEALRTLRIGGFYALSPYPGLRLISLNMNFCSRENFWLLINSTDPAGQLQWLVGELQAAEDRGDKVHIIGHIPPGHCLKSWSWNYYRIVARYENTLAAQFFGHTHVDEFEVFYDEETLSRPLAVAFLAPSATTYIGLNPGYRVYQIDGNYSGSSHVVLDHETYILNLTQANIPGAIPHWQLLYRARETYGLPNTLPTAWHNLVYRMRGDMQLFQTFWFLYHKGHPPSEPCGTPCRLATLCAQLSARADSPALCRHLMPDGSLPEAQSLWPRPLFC
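Steps: dispense placental human ASM, pin compound, wait 10 min at room temperature, add HMU-PC0 substrate at 9 uM final, incubate 60 min at 37 °C, add stop solution raising pH to 10, read fluorescence.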
HepG2 tox: kills HepG2 cells in TGF-b inhibitor counter-screen | HepG2 CAGA-GFP viability, ATP luminescence, 18 h | actives 0.76% (n = 410,000) | Potency, µM (top dose mostly 46.1 µM), actives largely listed as cytotoxic
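HepG2 CAGA-GFP cells (1000/well, DMEM with 1% FBS) received compound, then TGF-beta at 500 pg/mL final, and were incubated 18 hours at 37 degrees C. Viability was read by CellTiter-Glo luminescence. Media-only wells were set as complete cell-killing and DMSO as no toxicity.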
Each line names hits and unclear results; the compound was inactive in the other large screens. This is a sample that favours compounds with a hit; in the whole collection about 19% have one here. Unless noted, calls follow the shape of the dose curve; as a rule, active = well fitted curve in the direction sought with a large enough effect; inconclusive = small, poorly fitted or top-dose-only effect, or another doubt; inactive = no such curve, though single readings can be large; an effect the other way counts as inactive or inconclusive.

COC(=O)N/N=C/c1ccc(OS(=O)(=O)c2ccc(C)cc2)c(OC)c1	IL-1B inflam inh -72, TDP1 cell noCPT inconclusive
COC(=O)c1ccc(Oc2cc(C)nc(NCc3ccccc3)n2)cc1	TDP1 cell noCPT inconclusive
CCc1ccc(S(=O)(=O)c2cnc3ccc(OC)cc3c2N2CCCC(C)C2)cc1 (stereo not given)	TDP1 cell noCPT inconclusive, TDP1 cell CPT 16µM (no result: IL-1B inflam inh, S-ASM inh)
COc1ccc2[nH]cc(/C=N/NS(=O)(=O)c3ccc(C)cc3)c2c1	TDP1 cell noCPT 13µM, TDP1 cell CPT 15µM, TGFb inhibitor inconclusive
CC(=O)c1cccc(NC(=O)c2nc3ccccc3n(C)c2=O)c1	TDP1 cell noCPT 10.3µM, TDP1 cell CPT 14.6µM (no result: IL-1B inflam inh, S-ASM inh)
CCC(C)Sc1cccc(-c2nc3ccccn3c2NCc2ccccc2)c1 (stereo not given)	IL-1B inflam inh inconclusive, TDP1 cell noCPT inconclusive, TDP1 cell CPT inconclusive, TGFb inhibitor inconclusive
COc1ccc(Cl)cc1C(=O)NCC(c1ccc(N(C)C)cc1)N1CCCC1 (stereo not given)	TDP1 cell noCPT inconclusive, TDP1 cell CPT inconclusive (no result: IL-1B inflam inh, S-ASM inh)
COc1ccc(/C=C/C(=O)Nc2ccc(OC)nc2)cc1	IL-1B inflam inh inconclusive, TDP1 cell noCPT inconclusive
COc1cc(CNCc2ccc(OC)cc2OC)cc(OC)c1	TDP1 cell noCPT 21µM, TDP1 cell CPT inconclusive, TGFb inhibitor inconclusive
O=C(NCc1cccnc1)c1ccc(COc2ccc(Cl)cc2)cc1	TDP1 cell noCPT 10µM, TDP1 cell CPT 16µM
C/C(=N/NC(=O)c1ccncc1)c1ccc(NC(=O)c2ccc(Cl)cc2Cl)cc1	none
Cc1ccc(NC(=O)CCC(=O)N/N=C/c2cccs2)cc1	none
CCc1ccc(CNC(=O)CCCN2C(=O)CCn3nc(-c4cccn4C)cc32)cc1	TDP1 cell CPT inconclusive (no result: IL-1B inflam inh, S-ASM inh)
Cc1cccc(C(=O)N2CCCC(CCC(=O)N3CCN(c4ccccn4)CC3)C2)c1C (stereo not given)	TDP1 cell noCPT inconclusive, TDP1 cell CPT inconclusive
O=C(N=C1SC2CS(=O)(=O)CC2N1Cc1ccc(Cl)cc1)C1CCCO1 (stereo not given)	none
CCN(CC(=O)Nc1ccc(NC(C)=O)cc1)C(=O)c1ccc2c(c1)OCO2	none
COC(=O)Oc1ccc(/C=N/NC(=O)CSCc2ccccc2Br)cc1OC	TDP1 cell noCPT 15µM, TDP1 cell CPT 23µM
COc1cc(OC)cc(C(=O)NC(C(=O)NNC(=O)CN(C)S(=O)(=O)c2ccc(C)cc2)C(C)C)c1 (stereo not given)	TDP1 cell noCPT inconclusive
CCCn1cc(S(=O)(=O)c2ccccc2)c(=O)c2cc(F)c(N3CCCC(C)C3)cc21 (stereo not given)	TDP1 cell noCPT inconclusive, TDP1 cell CPT inconclusive, TGFb inhibitor inconclusive (no result: IL-1B inflam inh, S-ASM inh)
O=C(Nc1cnn(Cc2c(Cl)cccc2Cl)c1)C(c1ccccc1)c1ccccc1	TDP1 cell noCPT 16.4µM, TDP1 cell CPT 23.1µM
Cc1cc(C)cc(C(=O)NCCc2sc(-c3ccc(F)cc3)nc2C)c1	TDP1 cell noCPT 21µM, TDP1 cell CPT 13µM (no result: IL-1B inflam inh, S-ASM inh)
Cc1nc2nc(NCc3ccc(Cl)cc3)[nH]n2c(=O)c1Cc1ccccc1	none (no result: IL-1B inflam inh, S-ASM inh)
COC(=O)c1ccccc1S(=O)(=O)Oc1ccc(-c2ccc(C(=O)O)cc2)cc1	IL-1B inflam inh -99
Fc1ccc(-c2cc(-c3nc(-c4ccc(Cl)cc4)no3)[nH]n2)cc1	TDP1 cell noCPT inconclusive, TDP1 cell CPT inconclusive (no result: IL-1B inflam inh, S-ASM inh)
COc1ccc([C@H]2CC(=O)C=C(c3cc(Br)ccc3OC)C2)cc1	TDP1 cell noCPT 16µM, TDP1 cell CPT 18µM, TGFb inhibitor inconclusive
Cc1ccc(C2=NC(C(F)(F)F)(C(F)(F)F)c3c(n(-c4ccc(F)cc4)c(=O)[nH]c3=O)N2)cc1	TDP1 cell noCPT 23µM, TDP1 cell CPT 23µM, TGFb inhibitor inconclusive
COc1ccc(NC(=O)Nc2ccc(F)cc2)cn1	TDP1 cell noCPT 7.3µM, TDP1 cell CPT 16µM
CCC1CCCCN1CCCNC(=O)c1cc2c(Cl)nc3ccc(C)cc3c2s1 (stereo not given)	TDP1 cell noCPT 4.61µM, TDP1 cell CPT 5.17µM (no result: IL-1B inflam inh, S-ASM inh)
NS(=O)(=O)c1ccc(NC(=O)CN2CCN(S(=O)(=O)c3cccs3)CC2)cc1	TGFb inhibitor inconclusive (no result: S-ASM inh)
CC(C)(C)OC(=O)C[C@@H]1C/C=C\C[C@@H](CC(=O)N[C@@H](CO)Cc2ccccc2)C(=O)NC[C@@H](c2ccccc2)OC1=O	TDP1 cell noCPT inconclusive, TDP1 cell CPT 23.1µM
COc1cccc(NC(=O)CCNC(=O)Cn2cnc3ccccc3c2=O)c1	none (no result: IL-1B inflam inh, S-ASM inh)
Cc1ccc(NC(=O)c2cc3c(Cl)nc4ccc(C)cc4c3s2)c(Cl)c1	TDP1 cell noCPT inconclusive (no result: IL-1B inflam inh, S-ASM inh)
Cc1cc(C)n(C(C)CC(=O)NCc2ccccc2C)n1 (stereo not given)	none (no result: IL-1B inflam inh, S-ASM inh)
COc1ccc(-c2c3c(nc4sc(C(=O)Nc5ccccc5F)c(N)c24)CC(C)(C)CC3=O)cc1	TDP1 cell noCPT inconclusive, TDP1 cell CPT inconclusive (no result: IL-1B inflam inh, S-ASM inh)
COc1cccc(CN(C)C(=O)CC[C@H]2O[C@@H](n3ccc(=O)[nH]c3=O)[C@H](O)[C@@H]2O)c1	none (no result: S-ASM inh)
COc1ccc(-c2cc(C(=O)N3CCN(c4ccccc4O)CC3)c3ccccc3n2)cc1OC	IL-1B inflam inh inconclusive, TDP1 cell noCPT 18µM, TDP1 cell CPT inconclusive, TGFb inhibitor inconclusive
CCN(CC)S(=O)(=O)c1ccc2c(c1)c(=O)c(C(=O)NCc1ccccc1Cl)cn2C	TDP1 cell noCPT 7.31µM, TDP1 cell CPT 9.2µM, HepG2 tox 5.62µM (no result: IL-1B inflam inh, S-ASM inh)
Cc1cccc(NC(=O)CSCC(=O)N2CCN(c3cccc(C(F)(F)F)c3)CC2)c1	TDP1 cell noCPT inconclusive, TDP1 cell CPT inconclusive
Cc1cccc(-n2c(SCC(=O)N3CC(=O)Nc4ccccc43)nc3ccccc3c2=O)c1C	IL-1B inflam inh -62, TDP1 cell noCPT 18µM, TDP1 cell CPT inconclusive
